Source: PubChem BioAssay (National Center for Advancing Translational Sciences (NCATS))
Only some compounds are listed: those with a hit (about 21% of all), similar ones and a draw of the others.
Pf growth 96h = P. falciparum growth inhibition at 96 hour, primary screen for plastid delayed-death inhibitors; P. falciparum luciferase reporter growth, 96 h; Potency, µM (titrated, usually from 28.7 µM), usual class: inhibitors; 320,000 compounds, 6.9% hits; AID 504834
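Readout is luminescence from an integrated firefly luciferase in P. falciparum. Red cells, 2% hematocrit and 0.05% parasitemia final, were cultured with compound through two parasite generations (96 hours) at 37 C, 5% CO2.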
Shiga toxin inh = inhibitors of Shiga toxin in Vero cells; Vero cells, Shiga toxin protein synthesis inhibition reporter; inhibition, % at 38.7 µM; 290,000 compounds, 9.2% hits; AID 2315; in the data active = inhibition mostly above about 28%, no sharp cut-off; inactive = mostly below about 43%
CHX counter = counter-screen hit for Shiga toxin inhibitors, cycloheximide | cell reporter, cycloheximide protein synthesis inhibition counterscreen | 300,000 compounds, 12% hits | AID 2314 | max response, %; in the data active = max response mostly above about 13%, no sharp cut-off; inactive = mostly below about 14%; note: read at 38.3 µM for the half of the compounds with a filed dose
HCMV antiviral = human cytomegalovirus inhibition; HFF cells, HCMV-luciferase reporter, 72 h; active compounds read low; 410,000 compounds, 4.5% hits; activity change, negative = inhibition, % at 57.5 µM; in the data active = activity change below about -60%; inconclusive = no clear call, values can overlap the other calls; inactive = above about -39%
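HFF cells seeded 16 h at 37C, treated with compounds, infected with luciferase-reporter HCMV at MOI 1 PFU/cell; luciferase read at 72 h post infection, normalized to buffer-only and Salinomycin controls.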
HCV inhibitor = blocks hepatitis C virus; Huh7.5.1 HCVcc-Cre infection, luciferase reporter, 44 h; Potency, µM (highest dose often 41.8 µM), most hits filed as inhibitors; 340,000 compounds, 3.4% hits; AID 651820
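1,000 cells/well; 4 h culture; + compound; + HCVcc-Cre (~0.5 moi); 44 h; luciferase substrate, RT 15 min; read 15 sec.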
Pf growth 48h = inhibits P. falciparum growth in the first generation, 48 h | AID 504832 | P. falciparum luciferase growth in erythrocytes, 48 h | 310,000 compounds, 5.9% hits | Potency, µM (series often up to 28.7 µM), hits mostly inhibitors
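A one-generation exposure of luciferase-tagged malaria parasites in RPMI 1640/Albumax erythrocyte culture, 37 C and 5% CO2. Inhibition is inferred from decreased luminescence after adding detection reagent.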
Of the large screens only hits and unclear results are named; the others gave an inactive call. Unless noted, calls come from the whole dose curve; as a rule, active = well fitted inhibition curve with a large enough effect; inconclusive = small, poorly fitted or top-dose-only effect, or another doubt; inactive = no such curve, though single readings can be large or run the other way.

CC(C)c1ccc(NC(=S)Nc2cccc3ccccc23)cc1	Shiga toxin inh 98, CHX counter 55, HCV inhibitor inconclusive, Pf growth 48h inconclusive
CCc1cc(C(=O)OC)c(NC(=O)CN2CCN(C(=O)c3ccco3)CC2)s1	Pf growth 96h inconclusive, Pf growth 48h 1.65µM (no result: HCV inhibitor)
O=S(=O)(c1cccc(C(F)(F)F)c1)N1CCN(C(=S)NCc2ccco2)CC1	Pf growth 96h 2.3µM, Pf growth 48h 4.7µM
CCC(C)N(C(=O)CSc1nnc(-c2cccs2)n1C1CC1)C1CCS(=O)(=O)C1 (centres undefined)	none (no result: Shiga toxin inh, CHX counter)
O=C(Nc1cc(S(=O)(=O)Nc2ccc(Cl)cc2)ccc1N1CCCCC1)c1ccc(F)cc1	Pf growth 96h inconclusive, HCMV antiviral -64.5, HCV inhibitor 7.08µM, Pf growth 48h inconclusive
Cc1cc(Br)c2c(c1)C1(OCCO1)C(=O)N2	Pf growth 96h inconclusive (no result: Pf growth 48h)
Cc1noc(C)c1NC(=O)N(C)C[C@@H]1Oc2ccc(NC(=O)CCC(F)(F)F)cc2CC(=O)N([C@@H](C)CO)C[C@@H]1C	none (no result: Pf growth 96h, Shiga toxin inh, CHX counter, Pf growth 48h)
CN1C[C@@H]2C(c3ccccc3)C3(c4ccccc4)CC2(C3)[C@H]1c1ccccc1 (some centres undefined)	Pf growth 96h inconclusive, Pf growth 48h inconclusive
CCOc1cc(/C=C/c2cc(C(=O)O)c3ccccc3n2)ccc1O	none
CCOC(=O)C(=O)N(C)c1c(CC)nc2c(OCc3ccc(Cl)cc3)cccn12	none (no result: Pf growth 96h, Shiga toxin inh, CHX counter, HCV inhibitor, Pf growth 48h)
O=C(O)c1ccccc1-c1c2cc(Br)c(=O)c(Br)c-2oc2c(Br)c(O)c(Br)cc12	Pf growth 96h inconclusive (no result: HCMV antiviral, HCV inhibitor)
O=C(CCC(=O)c1cccs1)Nc1ccc(N2CCCCC2)cc1	Shiga toxin inh 86.2, CHX counter 44.8
O=C(Cc1ccccc1)OCC(=O)c1ccccc1	Pf growth 96h 12µM, CHX counter 30
C/C(=C\c1cc2ccccc2o1)C1Nc2cccc3cccc(c23)N1	Pf growth 96h inconclusive (no result: Shiga toxin inh, CHX counter, HCV inhibitor)
COCCCN=Cc1c(C)[nH]n(-c2ccc(Br)c(C)c2)c1=O	Shiga toxin inh 38, CHX counter 49, HCV inhibitor inconclusive
CCOC(=O)c1sc(NC(=O)CN2CCN(c3ccc(OC)cc3)CC2)nc1C	Pf growth 96h inconclusive
COCCn1c(/C=C/c2ccccc2)nc2ccccc21	Shiga toxin inh 68, CHX counter 33
O=C(Cn1c(SCCOc2ccccc2Cl)nc2ccccc21)N1CCCCC1	none (no result: Pf growth 96h, Shiga toxin inh, CHX counter, HCV inhibitor, Pf growth 48h)
COc1cc(OC)c(C2=NOC(C(=O)Nc3c(C)nn(CC(=O)N4CCCC4)c3C)C2)cc1Cl (centres undefined)	Pf growth 96h 5.9µM
Cc1ccc(-c2cc(C(=O)N/N=C/c3ccco3)n[nH]2)s1	CHX counter 23, Pf growth 48h 10µM
O=S(=O)([O-])CCC[n+]1c(SCCCS(=O)(=O)O)sc2ccc(Cl)cc21	Pf growth 96h inconclusive
Cc1ccc(C(=O)COC(=O)CNC(=O)Cc2ccccc2)cc1	none
N#Cc1ccc(C(=O)Nc2cc(S(=O)(=O)Nc3ccc(Cl)cc3)ccc2N2CCCCC2)cc1	Pf growth 96h 10.4µM, HCMV antiviral inconclusive, HCV inhibitor inconclusive, Pf growth 48h 13.1µM
Cc1ccc2c(CC(=O)N3CCN(S(=O)(=O)c4ccccc4)CC3)coc2c1	Pf growth 48h inconclusive (no result: Shiga toxin inh, CHX counter)
O=C(N/N=C/C(Br)=C/c1ccccc1)C1CC1	Pf growth 96h 9.3µM, Shiga toxin inh 56, CHX counter 25, Pf growth 48h inconclusive
O=C(Nc1cccc(C(F)(F)F)c1)C(=O)N1CCCCC1	Pf growth 96h inconclusive, CHX counter 11
CCc1cc(C(=O)NNC(=S)Nc2cc(C)ccc2C)cs1	Pf growth 96h inconclusive, HCV inhibitor inconclusive
CSCCNC(=O)c1ccc2nc(C3CCCCC3)oc2c1	Pf growth 96h inconclusive, Shiga toxin inh 86, CHX counter 20, Pf growth 48h inconclusive
N/C(=N\OC(=O)COc1ccc2ccccc2c1)c1ccccn1	Shiga toxin inh 128.0, CHX counter 66.6
OCCNC(=S)NC1CCCCC1	none
Cc1[nH]c2ccccc2c1SCc1n[nH]c(=S)n1C	HCMV antiviral -78
Cc1nn(-c2nc(-c3ccc(F)cc3)cc(C(F)(F)F)n2)c(C)c1Cl	none (no result: Pf growth 96h, Shiga toxin inh, CHX counter, HCV inhibitor, Pf growth 48h)
CC(C(=O)N1CCN(Cc2ccccc2)CC1)c1ccc([N+](=O)[O-])cc1 (centres undefined)	none
c1ccc(-c2oc3ncnc(NCCN4CCOCC4)c3c2-c2ccccc2)cc1	HCMV antiviral inconclusive, HCV inhibitor inconclusive, Pf growth 48h inconclusive
CC1(C)Cc2c(cnn2-c2ccccc2)C(NC(=O)c2ccc[n+]([O-])c2)C1 (centres undefined)	none
COc1ccc(CN(C)Cc2cc(=O)oc3cc(C)c(C(C)C)cc23)cc1OC	Pf growth 96h inconclusive, HCV inhibitor inconclusive, Pf growth 48h inconclusive
COc1ccccc1Cn1c(C(C)C)nc2ccccc21	Pf growth 96h inconclusive, Pf growth 48h inconclusive
Cc1cc(C)c(NC(=O)CCN2C(=O)c3ccccc3Sc3ncccc32)c(C)c1	none (no result: Pf growth 96h, Shiga toxin inh, CHX counter, HCV inhibitor, Pf growth 48h)
CC(=O)OC(C)(C)C1Cc2cc3ccc(=O)oc3cc2O1 (centres undefined)	Shiga toxin inh 45
CCOc1cccc(NCc2cc3c(C(C)(C)C)nn(-c4ccccc4)c3[nH]c2=O)c1	HCV inhibitor 12.6µM, Pf growth 48h inconclusive (no result: Pf growth 96h)
CC(C)c1ccc(S(=O)(=O)N2CCN(C(=S)NCc3ccco3)CC2)cc1	Pf growth 96h inconclusive, Pf growth 48h inconclusive
CN(C)CCN=Cc1c(O)n(-c2cccc3ccccc23)c(=O)[nH]c1=O	Pf growth 96h 10.4µM
